# Results filed as inconclusive are left out. Active and inactive are the calls of the source. The calls were made as follows, unless noted: active = hit-call score of the fitted dose curve at least 0.9, where 1 is the maximum; inconclusive = response in the unintended direction; inactive = score below 0.9.
# Tests used:
# [1] = ATG_Hpa5_TRANS: Attagene TRANS-FACTORIAL HepG2 Assay for human GAL4-Hpa5 Hepatocyte Transcription Factor Basal Promoter (AID 2282975); conditions: HepG2 Attagene GAL4-Hpa5 transcription reporter;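 also: hits are increases in reporter mRNA over DMSO baseline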
# Procedure, shortened: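 Basal-promoter GAL4 background control within the HepG2 trans-factorial panel of transiently transfected reporter units. Reporter mRNA is measured 24 h after dosing by RT-PCR and capillary electrophoresis, fitted for gain of signal versus DMSO.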
# [2] = biological target: Glucocorticoid receptor (Homo sapiens) (UniProt P04150); test: ATG_GR_TRANS: Attagene TRANS-FACTORIAL HepG2 Assay for human Glucocorticoid Receptor (GR) (AID 2282978); conditions: HepG2 Attagene TRANS GR reporter, mRNA transcription;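 also: activators score as hits since higher reporter transcript over DMSO is fitted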
# Glucocorticoid receptor (Homo sapiens), sequence (P04150 whole entry, looked up, the tested form may be a part): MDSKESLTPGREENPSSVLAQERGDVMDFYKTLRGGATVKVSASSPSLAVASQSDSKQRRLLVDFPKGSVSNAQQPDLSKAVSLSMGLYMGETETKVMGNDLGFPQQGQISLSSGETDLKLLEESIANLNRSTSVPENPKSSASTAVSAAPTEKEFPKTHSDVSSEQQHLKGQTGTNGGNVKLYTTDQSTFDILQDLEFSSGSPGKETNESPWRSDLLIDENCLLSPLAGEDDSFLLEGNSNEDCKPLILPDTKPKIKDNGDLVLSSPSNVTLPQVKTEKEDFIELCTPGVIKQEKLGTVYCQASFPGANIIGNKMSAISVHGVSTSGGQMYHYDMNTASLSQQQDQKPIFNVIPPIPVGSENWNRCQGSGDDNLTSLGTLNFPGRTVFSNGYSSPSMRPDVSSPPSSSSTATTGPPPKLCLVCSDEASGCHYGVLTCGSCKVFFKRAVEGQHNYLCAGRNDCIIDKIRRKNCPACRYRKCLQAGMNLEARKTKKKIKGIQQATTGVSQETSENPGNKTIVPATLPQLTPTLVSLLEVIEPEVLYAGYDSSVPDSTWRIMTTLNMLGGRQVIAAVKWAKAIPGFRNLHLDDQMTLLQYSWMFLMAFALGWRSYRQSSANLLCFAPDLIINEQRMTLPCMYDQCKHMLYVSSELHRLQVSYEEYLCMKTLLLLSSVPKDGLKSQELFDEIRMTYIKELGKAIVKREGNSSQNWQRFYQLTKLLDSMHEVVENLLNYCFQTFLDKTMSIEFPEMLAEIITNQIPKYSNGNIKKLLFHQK
# Procedure, shortened: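 Fluorescent capillary-electrophoresis quantitation of reporter mRNA is the readout, taken 24 h after dosing human HepG2 cells carrying transiently transfected GAL4-UAS reporter units activated by chimeric NR-GAL4 fusions; activity scored as induction over DMSO.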
# [3] = biological target: Oxysterols receptor LXR-alpha (Homo sapiens) (UniProt Q13133); test: ATG_LXRa_TRANS: Attagene TRANS-FACTORIAL HepG2 Assay for human Liver X Receptor alpha (LXRa) (AID 2282980); conditions: HepG2 Attagene TRANS reporter, LXRa transactivation
# Oxysterols receptor LXR-alpha (Homo sapiens), sequence (Q13133 whole entry, looked up, the tested form may be a part): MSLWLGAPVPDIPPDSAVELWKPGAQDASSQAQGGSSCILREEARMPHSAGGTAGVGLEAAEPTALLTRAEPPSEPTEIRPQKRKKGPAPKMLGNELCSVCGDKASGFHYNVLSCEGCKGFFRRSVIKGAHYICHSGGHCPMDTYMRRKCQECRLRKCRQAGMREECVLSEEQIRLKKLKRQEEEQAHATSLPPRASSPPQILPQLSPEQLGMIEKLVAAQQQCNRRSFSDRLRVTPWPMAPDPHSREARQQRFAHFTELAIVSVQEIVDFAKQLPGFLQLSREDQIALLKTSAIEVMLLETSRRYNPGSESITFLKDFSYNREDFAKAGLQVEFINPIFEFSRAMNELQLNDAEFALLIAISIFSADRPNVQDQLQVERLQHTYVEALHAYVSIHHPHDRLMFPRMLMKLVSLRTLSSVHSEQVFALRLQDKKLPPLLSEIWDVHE
# Procedure, shortened: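 In this multiplexed TRANS system, compounds act on HepG2 cells carrying GAL4-UAS reporter units and a receptor-GAL4 fusion for 24 h. Induced reporter RNA is amplified, fluorescently labelled and sized by capillary electrophoresis, with DMSO as baseline.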
# [4] = biological target: Oxysterols receptor LXR-beta (Homo sapiens) (UniProt P55055); test: ATG_LXRb_TRANS: Attagene TRANS-FACTORIAL HepG2 Assay for human Liver X Receptor beta (LXRb) (AID 2282981); conditions: HepG2 Attagene TRANS GAL4-LXRb reporter, mRNA
# Oxysterols receptor LXR-beta (Homo sapiens), sequence (P55055 whole entry, looked up, the tested form may be a part): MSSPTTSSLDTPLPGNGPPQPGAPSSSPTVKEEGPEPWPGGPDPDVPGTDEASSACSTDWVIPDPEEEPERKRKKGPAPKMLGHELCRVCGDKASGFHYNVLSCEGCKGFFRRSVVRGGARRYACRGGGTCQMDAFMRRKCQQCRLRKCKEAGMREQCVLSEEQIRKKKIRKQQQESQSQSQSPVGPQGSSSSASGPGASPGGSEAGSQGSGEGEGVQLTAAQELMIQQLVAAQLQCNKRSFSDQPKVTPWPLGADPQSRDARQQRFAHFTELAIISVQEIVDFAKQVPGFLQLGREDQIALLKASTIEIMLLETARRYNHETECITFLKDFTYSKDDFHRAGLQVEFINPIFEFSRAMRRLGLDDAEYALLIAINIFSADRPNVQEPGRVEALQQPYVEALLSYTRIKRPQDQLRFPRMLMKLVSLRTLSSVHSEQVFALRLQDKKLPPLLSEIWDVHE
# Procedure, shortened: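 In this TRANS format, exogenous chimeric NR-Gal4 protein activity, not endogenous factors, drives reporter expression in transfected human HepG2 cells. Exposure lasted 24 h; reporter mRNA was read by fluorescent capillary electrophoresis.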
# [5] = ATG_M_06_TRANS: Attagene TRANS-FACTORIAL HepG2 Assay for M06 Transcription Factor (Internal Marker) (AID 2282983); conditions: HepG2 Attagene TRANS M06 internal marker reporter
# Procedure, shortened: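 Internal-marker background readout from a multiplexed TRANS reporter system in HepG2; 24 h dosing; mRNA induction quantified by RT-PCR plus capillary electrophoresis fluorescence; DMSO as negative control and baseline.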
# [6] = ATG_M_32_TRANS: Attagene TRANS-FACTORIAL HepG2 Assay for M32 Transcription Factor (Internal Marker) (AID 2282984); conditions: HepG2 Attagene TRANS M32 internal marker reporter
# Procedure, shortened: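 Human hepatoma HepG2, transient MRTU transfection, 24 h treatment. RNA → RT-PCR → fluorescent primer extension → HpaI digest (2 h, 37 C) → CE. Positive-direction fit vs DMSO.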
# [7] = biological target: Transcriptional activator Myb (Homo sapiens) (UniProt P10242); test: ATG_Myb_CIS: Attagene CIS-FACTORIAL HepG2 Assay for human Myeloblastosis (Myb) Proto-Oncogene Transcription Factor (AID 2282986; active = hit-call score of the fitted dose curve at least 0.9, where 1 is the maximum; inactive = score below 0.9); conditions: HepG2 Attagene CIS-FACTORIAL Myb reporter transcription; actives raise or lower the signal
# Transcriptional activator Myb (Homo sapiens), sequence (P10242 whole entry, looked up): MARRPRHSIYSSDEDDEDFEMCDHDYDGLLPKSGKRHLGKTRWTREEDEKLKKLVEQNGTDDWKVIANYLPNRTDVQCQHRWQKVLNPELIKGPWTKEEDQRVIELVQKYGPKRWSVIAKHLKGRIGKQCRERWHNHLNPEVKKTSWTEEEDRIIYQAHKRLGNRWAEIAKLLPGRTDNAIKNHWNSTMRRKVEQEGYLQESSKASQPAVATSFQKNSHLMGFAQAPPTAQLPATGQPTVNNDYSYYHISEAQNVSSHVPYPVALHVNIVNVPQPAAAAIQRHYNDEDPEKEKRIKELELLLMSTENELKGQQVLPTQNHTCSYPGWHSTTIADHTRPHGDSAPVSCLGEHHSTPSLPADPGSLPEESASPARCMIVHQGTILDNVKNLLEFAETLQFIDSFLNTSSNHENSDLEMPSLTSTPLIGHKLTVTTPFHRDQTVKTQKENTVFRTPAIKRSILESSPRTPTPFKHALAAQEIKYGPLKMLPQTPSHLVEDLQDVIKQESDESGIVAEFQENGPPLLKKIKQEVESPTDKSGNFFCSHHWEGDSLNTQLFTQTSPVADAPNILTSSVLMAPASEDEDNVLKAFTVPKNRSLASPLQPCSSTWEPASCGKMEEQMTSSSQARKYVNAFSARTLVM
# Procedure, shortened: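 Reporter transcript levels, quantified by fluorescent RT-PCR and capillary electrophoresis, serve as the read-out. Transfected HepG2 cells carrying cis-promoter reporter units are dosed for 24 hours, and curves are fitted bidirectionally against DMSO controls.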
# [8] = ATG_GAL4_TRANS: Attagene TRANS-FACTORIAL HepG2 Assay for GAL4 (Internal Marker) (AID 2282976); conditions: HepG2 Attagene TRANS GAL4 internal marker reporter
# Procedure, shortened: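 Liver HepG2 line bearing multiplexed GAL4-UAS reporter constructs; 24 h chemical treatment. Transcripts were quantified as fluorescent fragments on capillary electrophoresis after RT-PCR and HpaI cut, with activity fitted upward from DMSO.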
# [9] = biological target: Hepatocyte nuclear factor 4-alpha (Homo sapiens) (UniProt P41235); test: ATG_HNF4a_TRANS: Attagene TRANS-FACTORIAL HepG2 Assay for human Hepatocyte Nuclear Factor 4 alpha (HNF4a) (AID 2282982); conditions: HepG2 HNF4a transactivation reporter, mRNA readout
# Hepatocyte nuclear factor 4-alpha (Homo sapiens), sequence (P41235 whole entry, looked up, the tested form may be a part): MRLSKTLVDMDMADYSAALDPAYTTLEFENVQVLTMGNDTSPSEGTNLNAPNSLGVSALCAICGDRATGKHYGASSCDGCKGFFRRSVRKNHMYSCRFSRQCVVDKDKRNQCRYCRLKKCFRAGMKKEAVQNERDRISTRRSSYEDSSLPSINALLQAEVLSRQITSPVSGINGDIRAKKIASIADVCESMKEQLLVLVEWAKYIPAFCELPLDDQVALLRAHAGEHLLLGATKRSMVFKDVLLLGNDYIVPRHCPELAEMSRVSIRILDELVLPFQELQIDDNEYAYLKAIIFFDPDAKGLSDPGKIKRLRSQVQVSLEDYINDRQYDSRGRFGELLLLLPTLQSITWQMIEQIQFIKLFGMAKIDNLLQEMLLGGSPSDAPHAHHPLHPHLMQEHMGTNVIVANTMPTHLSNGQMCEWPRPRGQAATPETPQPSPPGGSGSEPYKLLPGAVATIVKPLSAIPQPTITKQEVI
# Procedure, shortened: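 Cells used were human HepG2, transiently carrying GAL4-UAS reporter units read out against exogenous NR-GAL4 chimeras. Reporter transcript levels after 24 h dosing were quantified by fluorescent RT-PCR and capillary electrophoresis.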
# [10] = biological target: Nuclear receptor subfamily 4 group A member 2 (Homo sapiens) (UniProt P43354); test: ATG_NURR1_TRANS: Attagene TRANS-FACTORIAL HepG2 Assay for human Nuclear Receptor Related Protein 1 (NURR1) (AID 2282985); conditions: HepG2 Attagene TRANS reporter, mRNA readout
# Nuclear receptor subfamily 4 group A member 2 (Homo sapiens), sequence (P43354 whole entry, looked up): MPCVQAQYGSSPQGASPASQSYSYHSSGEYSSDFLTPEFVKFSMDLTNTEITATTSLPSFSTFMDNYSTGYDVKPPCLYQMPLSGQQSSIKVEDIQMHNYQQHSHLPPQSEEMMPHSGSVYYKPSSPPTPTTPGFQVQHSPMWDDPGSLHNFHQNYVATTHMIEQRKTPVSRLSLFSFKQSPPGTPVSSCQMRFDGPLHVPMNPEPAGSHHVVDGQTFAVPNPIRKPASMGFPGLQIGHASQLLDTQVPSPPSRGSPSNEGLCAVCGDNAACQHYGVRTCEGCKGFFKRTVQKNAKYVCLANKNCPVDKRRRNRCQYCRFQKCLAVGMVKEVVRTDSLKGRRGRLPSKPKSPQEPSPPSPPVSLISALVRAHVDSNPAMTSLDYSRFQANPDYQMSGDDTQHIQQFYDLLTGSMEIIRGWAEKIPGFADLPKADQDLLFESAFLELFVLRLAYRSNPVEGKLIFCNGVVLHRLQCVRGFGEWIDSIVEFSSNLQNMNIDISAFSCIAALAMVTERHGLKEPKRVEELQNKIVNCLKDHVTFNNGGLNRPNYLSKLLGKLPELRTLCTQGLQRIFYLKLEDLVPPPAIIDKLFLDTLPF
# Procedure, shortened: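 After 24 h chemical dosing, total RNA from transiently transfected HepG2 cells was reverse-transcribed and reporter cDNA PCR-amplified, FAM-labelled and analysed by capillary electrophoresis. Activity fitted in positive direction, DMSO as negative control.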
SMILES,outcome [1],outcome [2],AC50 [3],AC50 [4],outcome [5],outcome [6],outcome [7],outcome [8],outcome [3],outcome [9],AC50 [10],outcome [10],outcome [4]
CC(C)N1C(=O)c2ccccc2NS1(=O)=O,inactive,inactive,50 µM (active),50 µM (active),inactive,inactive,inactive,,,,,,
N#Cc1c[nH]cc1-c1cccc2c1OC(F)(F)O2,inactive,inactive,,,inactive,inactive,inactive,inactive,inactive,inactive,7.82 µM (active),,
CCN(CC)C(=O)C(C)Oc1cccc2ccccc12 (stereo unspecified),inactive,,,,inactive,inactive,inactive,,inactive,inactive,,inactive,
CCOC(=O)C(C)OC(=O)c1cc(Oc2ccc(C(F)(F)F)cc2Cl)ccc1[N+](=O)[O-] (stereo unspecified),inactive,inactive,,,inactive,,inactive,,inactive,,,,inactive
CCCC(=NOCC)C1=C(O)CC(CC(C)SCC)CC1=O (stereo unspecified),inactive,inactive,,,,inactive,inactive,,inactive,inactive,,inactive,
CC(C)N1C(=O)N(c2ccccc2)CSC1=NC(C)(C)C,inactive,inactive,,,,inactive,inactive,,,,,,
CC1(C)C(C=C(Cl)Cl)C1C(=O)OC(C#N)c1cccc(Oc2ccccc2)c1 (stereo unspecified),inactive,inactive,,,inactive,inactive,inactive,inactive,,inactive,,inactive,
CC(C)(C)C(=O)C(Oc1ccc(Cl)cc1)n1cncn1 (stereo unspecified),inactive,inactive,,,,inactive,inactive,,inactive,inactive,,,
COc1cc(OC)nc(NC(=O)NS(=O)(=O)c2ncccc2OCC(F)(F)F)n1,inactive,inactive,,,,inactive,inactive,,inactive,,,inactive,inactive
Cc1c(COC(=O)[C@@H]2[C@H](/C=C(\Cl)C(F)(F)F)C2(C)C)cccc1-c1ccccc1,inactive,,,,inactive,inactive,inactive,inactive,,inactive,,inactive,
COc1cc(Cl)c(OC)cc1Cl,inactive,inactive,,,inactive,inactive,inactive,,inactive,inactive,,,inactive
CCCCC(C#N)(Cn1cncn1)c1ccc(Cl)cc1 (stereo unspecified),inactive,inactive,,,inactive,inactive,inactive,,,inactive,,inactive,inactive
CCOP(=S)(OCC)Oc1nc(Cl)n(C(C)C)n1,inactive,inactive,14.9 µM (active),,inactive,inactive,inactive,,,inactive,,inactive,
CC(C)=CC1C(C(=O)OCc2coc(Cc3ccccc3)c2)C1(C)C (stereo unspecified),inactive,inactive,,,inactive,,inactive,,inactive,inactive,33.9 µM (active),,inactive
CSC(=O)c1c(C(F)F)nc(C(F)(F)F)c(C(=O)SC)c1CC(C)C,inactive,inactive,,,inactive,inactive,inactive,inactive,,inactive,13.5 µM (active),,
COCc1cnc(C2=NC(C)(C(C)C)C(=O)N2)c(C(=O)O)c1 (stereo unspecified),inactive,inactive,,,inactive,inactive,inactive,,,inactive,,inactive,
Nc1c(Cl)c(Cl)nc(C(=O)O)c1Cl,inactive,inactive,,,,inactive,inactive,,,inactive,,inactive,
O=c1n(Cl)c(=O)n(Cl)c(=O)n1Cl,inactive,inactive,,,,,inactive,,inactive,inactive,,inactive,inactive
O=C(Nc1ccccc1-c1ccc(Cl)cc1)c1cccnc1Cl,inactive,inactive,,,inactive,inactive,inactive,,,inactive,,inactive,
CC(C)C1(C)N=C(c2ncccc2C(=O)O)NC1=O (stereo unspecified),inactive,inactive,,,,,inactive,,inactive,inactive,,,inactive
COC(=O)c1c(C(F)F)nc(C(F)(F)F)c(C2=NCCS2)c1CC(C)C,inactive,,,,inactive,inactive,inactive,,inactive,inactive,,inactive,inactive
COP(=O)(OC)O/C(C)=C/C(=O)N(C)C,inactive,,,,inactive,,inactive,,inactive,,,inactive,inactive
N#CN=C1SCCN1Cc1ccc(Cl)nc1,inactive,inactive,,,,inactive,inactive,,inactive,inactive,,inactive,
CCOP(=O)(OCC)Oc1nc(Cl)c(Cl)cc1Cl,inactive,inactive,,,inactive,inactive,inactive,,inactive,,,inactive,
CS(=O)(=O)c1ccc(C(=O)C2C(=O)CCCC2=O)c([N+](=O)[O-])c1,inactive,inactive,,,inactive,inactive,inactive,,inactive,inactive,,inactive,inactive
COP(=S)(OC)SCn1nnc2ccccc2c1=O,inactive,,,,inactive,inactive,inactive,inactive,inactive,,,,
CS(=O)(=O)c1cc(C(F)(F)F)ccc1C(=O)c1cnoc1C1CC1,inactive,inactive,,,,inactive,inactive,,inactive,,,,inactive
CC(C)NC(=O)N1CC(=O)N(c2cc(Cl)cc(Cl)c2)C1=O,inactive,,,,inactive,inactive,inactive,inactive,inactive,,,inactive,inactive
CC(C)Oc1cccc(NC(=O)c2ccccc2C(F)(F)F)c1,inactive,inactive,,,,inactive,inactive,,inactive,inactive,,inactive,inactive
